What all share (assay): DAPPL (digital affinity profiling via proximity ligation, sequencing); 10 mM Tris-HCl pH 7.5, 50 mM NaCl, 1 mM DTT, 4% glycerol, room temperature, 30 min; GST-TFs on glutathione beads, 16-mer random dsDNA library, 0.1% formaldehyde crosslink after washing; high values mean tight binding
Common to all, as to details: protein: recombinant; tags: N-terminal GST; dsDNA, one strand shown

One assay addresses T1, FLI1 (Homo sapiens, UniProt Q01543 1-452).
T1 sequence: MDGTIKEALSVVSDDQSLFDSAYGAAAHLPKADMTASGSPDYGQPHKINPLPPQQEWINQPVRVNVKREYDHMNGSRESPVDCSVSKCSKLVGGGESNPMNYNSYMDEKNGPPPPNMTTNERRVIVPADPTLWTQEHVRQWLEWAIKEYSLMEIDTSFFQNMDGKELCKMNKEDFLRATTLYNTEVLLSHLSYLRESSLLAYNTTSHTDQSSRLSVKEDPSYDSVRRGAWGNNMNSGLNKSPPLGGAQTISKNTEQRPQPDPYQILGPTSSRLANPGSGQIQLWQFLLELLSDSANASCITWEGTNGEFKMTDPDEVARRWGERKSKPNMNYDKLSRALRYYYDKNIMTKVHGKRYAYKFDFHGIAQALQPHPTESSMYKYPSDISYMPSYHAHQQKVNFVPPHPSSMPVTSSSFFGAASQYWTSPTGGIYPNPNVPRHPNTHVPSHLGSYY
The method, boiled down: (§1)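 After expression in yeast as GST fusions, human transcription factors were bound to glutathione beads, DNA-barcoded and mixed with a tag-only sample. The pools were incubated with 200 nmole of a 16-mer random double-stranded DNA library in Tris/NaCl/DTT/glycerol buffer (30 min, room temperature), washed and crosslinked with 0.1% formaldehyde. Proximity ligation with BsaI/T4 ligase ran for 1 h at 37 °C, before PCR amplification and sequencing on an Illumina NextSeq500. Binding signal is a hexamer's read frequency for a factor divided by its frequency for the tag-only sample.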

Another assay deals with T2, ELK1 (Homo sapiens, UniProt P19419 1-428).
T2 sequence: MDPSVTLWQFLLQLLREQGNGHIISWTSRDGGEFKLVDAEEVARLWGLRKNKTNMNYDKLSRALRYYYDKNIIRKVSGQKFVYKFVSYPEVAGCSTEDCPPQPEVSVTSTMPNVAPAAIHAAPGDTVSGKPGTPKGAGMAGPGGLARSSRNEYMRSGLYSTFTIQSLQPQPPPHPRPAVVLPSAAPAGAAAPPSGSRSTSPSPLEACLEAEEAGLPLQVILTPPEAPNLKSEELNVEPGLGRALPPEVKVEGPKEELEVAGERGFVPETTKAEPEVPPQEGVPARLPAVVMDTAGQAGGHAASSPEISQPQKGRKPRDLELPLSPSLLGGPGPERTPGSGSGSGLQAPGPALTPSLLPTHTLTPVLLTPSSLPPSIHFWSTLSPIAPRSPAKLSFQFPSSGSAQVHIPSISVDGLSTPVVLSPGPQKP
The gist of the method:
as §1

The next assay has as its target T3, GABPA (Homo sapiens, UniProt Q06546 1-454).
T3 sequence: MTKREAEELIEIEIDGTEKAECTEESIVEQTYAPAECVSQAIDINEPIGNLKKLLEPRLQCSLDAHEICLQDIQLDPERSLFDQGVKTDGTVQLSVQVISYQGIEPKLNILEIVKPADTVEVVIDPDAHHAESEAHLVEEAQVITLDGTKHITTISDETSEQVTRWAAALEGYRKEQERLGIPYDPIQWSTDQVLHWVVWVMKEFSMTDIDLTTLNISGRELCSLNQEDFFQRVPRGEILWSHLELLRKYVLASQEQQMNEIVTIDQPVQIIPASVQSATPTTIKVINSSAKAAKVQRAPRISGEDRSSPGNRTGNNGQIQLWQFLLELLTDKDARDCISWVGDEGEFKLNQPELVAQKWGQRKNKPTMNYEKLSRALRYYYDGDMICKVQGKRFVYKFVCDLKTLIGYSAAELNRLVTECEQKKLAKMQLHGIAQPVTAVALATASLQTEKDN
The method, boiled down: as §1

In a further assay the target is T4, ERG (Homo sapiens, UniProt P11308 1-479).
T4 sequence: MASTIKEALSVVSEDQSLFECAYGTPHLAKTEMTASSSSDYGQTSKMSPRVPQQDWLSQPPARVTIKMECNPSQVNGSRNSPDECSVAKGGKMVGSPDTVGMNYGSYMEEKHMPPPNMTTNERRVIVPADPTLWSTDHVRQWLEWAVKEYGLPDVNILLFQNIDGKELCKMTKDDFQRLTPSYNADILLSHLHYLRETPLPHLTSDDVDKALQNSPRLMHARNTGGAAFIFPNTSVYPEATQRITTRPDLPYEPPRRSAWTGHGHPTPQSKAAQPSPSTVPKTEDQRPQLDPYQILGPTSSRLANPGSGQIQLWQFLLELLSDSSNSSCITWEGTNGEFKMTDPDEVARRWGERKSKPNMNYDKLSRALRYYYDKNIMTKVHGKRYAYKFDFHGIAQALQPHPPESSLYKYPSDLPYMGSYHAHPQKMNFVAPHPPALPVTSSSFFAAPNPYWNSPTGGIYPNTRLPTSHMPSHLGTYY
The method, boiled down: as §1

Another assay concerns the target ELF1 (Homo sapiens, UniProt P32519 1-619). The method, boiled down: as §1
The next assay deals with T5, EHF (Homo sapiens, UniProt Q9NZC4 1-300).
T5 sequence: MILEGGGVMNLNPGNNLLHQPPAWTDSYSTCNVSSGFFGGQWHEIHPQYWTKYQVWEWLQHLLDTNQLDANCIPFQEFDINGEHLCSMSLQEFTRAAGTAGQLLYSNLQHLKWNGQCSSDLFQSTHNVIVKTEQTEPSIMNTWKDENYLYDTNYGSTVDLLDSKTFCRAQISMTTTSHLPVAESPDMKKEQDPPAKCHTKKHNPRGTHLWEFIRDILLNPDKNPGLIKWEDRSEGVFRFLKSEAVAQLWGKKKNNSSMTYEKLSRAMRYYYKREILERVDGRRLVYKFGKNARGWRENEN
The gist of the method: as §1

A further assay has as its target SPI1 (Homo sapiens, UniProt P17947 1-270). The method, boiled down: as §1
The target in another assay is SPIB (Homo sapiens, UniProt Q01892 1-262). The gist of the method:
as §1

Another assay deals with T6, ELK3 (Homo sapiens, UniProt P41970 1-407).
T6 sequence: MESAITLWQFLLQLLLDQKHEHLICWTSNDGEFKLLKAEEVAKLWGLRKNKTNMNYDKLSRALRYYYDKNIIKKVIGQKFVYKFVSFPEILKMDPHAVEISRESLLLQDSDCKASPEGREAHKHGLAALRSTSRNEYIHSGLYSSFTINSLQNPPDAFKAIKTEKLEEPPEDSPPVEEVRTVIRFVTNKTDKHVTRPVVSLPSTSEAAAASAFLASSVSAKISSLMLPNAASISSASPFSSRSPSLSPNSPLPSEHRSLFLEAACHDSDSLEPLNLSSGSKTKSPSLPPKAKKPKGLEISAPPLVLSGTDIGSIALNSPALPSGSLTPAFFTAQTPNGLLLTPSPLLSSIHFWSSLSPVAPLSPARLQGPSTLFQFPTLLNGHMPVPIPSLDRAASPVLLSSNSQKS
The gist of the method:
as §1

A further assay deals with T7, FEV (Homo sapiens, UniProt Q99581 1-238).
T7 sequence: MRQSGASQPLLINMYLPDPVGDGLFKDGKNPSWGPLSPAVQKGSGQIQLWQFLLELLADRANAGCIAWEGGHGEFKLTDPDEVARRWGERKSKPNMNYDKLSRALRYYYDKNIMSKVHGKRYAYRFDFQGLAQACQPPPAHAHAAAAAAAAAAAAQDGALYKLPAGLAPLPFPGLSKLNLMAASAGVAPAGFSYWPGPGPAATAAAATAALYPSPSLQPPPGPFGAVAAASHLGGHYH
The method, boiled down: as §1

For another assay, the target named is ETV5 (Homo sapiens, UniProt P41161 1-510). The gist of the method: as §1
Sequence of ETV5 (P41161 whole entry): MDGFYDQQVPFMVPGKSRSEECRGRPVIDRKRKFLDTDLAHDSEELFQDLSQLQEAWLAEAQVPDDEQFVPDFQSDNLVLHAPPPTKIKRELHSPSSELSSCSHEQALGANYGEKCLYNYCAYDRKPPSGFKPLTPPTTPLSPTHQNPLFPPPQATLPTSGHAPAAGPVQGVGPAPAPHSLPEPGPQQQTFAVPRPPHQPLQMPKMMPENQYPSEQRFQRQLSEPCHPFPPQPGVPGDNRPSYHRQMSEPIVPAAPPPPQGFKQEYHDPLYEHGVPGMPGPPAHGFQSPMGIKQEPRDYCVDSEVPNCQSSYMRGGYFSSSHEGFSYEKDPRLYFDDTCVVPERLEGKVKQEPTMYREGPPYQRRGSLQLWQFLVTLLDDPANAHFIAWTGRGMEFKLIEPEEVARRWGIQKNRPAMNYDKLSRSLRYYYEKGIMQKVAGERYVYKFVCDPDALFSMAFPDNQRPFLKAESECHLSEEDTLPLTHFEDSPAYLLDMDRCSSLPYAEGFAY
The target of the next assay is T8, SPIC (Homo sapiens, UniProt Q8N5J4 1-248).
T8 sequence: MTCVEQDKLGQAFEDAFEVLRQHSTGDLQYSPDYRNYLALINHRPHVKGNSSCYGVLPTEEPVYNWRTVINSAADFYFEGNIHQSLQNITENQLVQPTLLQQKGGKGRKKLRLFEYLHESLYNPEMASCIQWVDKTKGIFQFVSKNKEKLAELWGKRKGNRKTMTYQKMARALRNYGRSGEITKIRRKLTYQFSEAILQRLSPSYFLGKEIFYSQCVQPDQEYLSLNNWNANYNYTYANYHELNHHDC
The method, boiled down: as §1

In a further assay the target is ELF4 (Homo sapiens, UniProt Q99607 1-663). The gist of the method: as §1
Sequence of ELF4 (Q99607 whole entry): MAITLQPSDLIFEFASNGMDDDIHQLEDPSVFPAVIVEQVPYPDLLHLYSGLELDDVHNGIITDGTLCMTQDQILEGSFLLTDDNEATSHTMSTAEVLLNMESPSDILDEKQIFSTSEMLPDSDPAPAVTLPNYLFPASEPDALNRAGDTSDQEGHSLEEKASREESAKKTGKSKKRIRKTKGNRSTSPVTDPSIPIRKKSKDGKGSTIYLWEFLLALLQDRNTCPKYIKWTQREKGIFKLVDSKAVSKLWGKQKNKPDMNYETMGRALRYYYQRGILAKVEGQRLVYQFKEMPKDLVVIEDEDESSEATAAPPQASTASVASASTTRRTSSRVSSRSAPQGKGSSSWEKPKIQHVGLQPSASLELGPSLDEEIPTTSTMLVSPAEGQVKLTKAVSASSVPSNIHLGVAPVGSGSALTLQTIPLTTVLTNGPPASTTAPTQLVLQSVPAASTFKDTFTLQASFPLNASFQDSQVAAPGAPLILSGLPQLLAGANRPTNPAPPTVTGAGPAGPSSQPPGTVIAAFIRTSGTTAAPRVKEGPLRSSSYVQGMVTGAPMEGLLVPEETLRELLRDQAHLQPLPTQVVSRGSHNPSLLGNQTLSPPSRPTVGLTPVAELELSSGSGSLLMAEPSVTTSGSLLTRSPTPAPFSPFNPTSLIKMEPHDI
The target in the next assay is ETV1 (Homo sapiens, UniProt P50549 1-477). The gist of the method:
as §1

The target of the next assay is T9, ERF (Homo sapiens, UniProt P50548 1-548).
T9 sequence: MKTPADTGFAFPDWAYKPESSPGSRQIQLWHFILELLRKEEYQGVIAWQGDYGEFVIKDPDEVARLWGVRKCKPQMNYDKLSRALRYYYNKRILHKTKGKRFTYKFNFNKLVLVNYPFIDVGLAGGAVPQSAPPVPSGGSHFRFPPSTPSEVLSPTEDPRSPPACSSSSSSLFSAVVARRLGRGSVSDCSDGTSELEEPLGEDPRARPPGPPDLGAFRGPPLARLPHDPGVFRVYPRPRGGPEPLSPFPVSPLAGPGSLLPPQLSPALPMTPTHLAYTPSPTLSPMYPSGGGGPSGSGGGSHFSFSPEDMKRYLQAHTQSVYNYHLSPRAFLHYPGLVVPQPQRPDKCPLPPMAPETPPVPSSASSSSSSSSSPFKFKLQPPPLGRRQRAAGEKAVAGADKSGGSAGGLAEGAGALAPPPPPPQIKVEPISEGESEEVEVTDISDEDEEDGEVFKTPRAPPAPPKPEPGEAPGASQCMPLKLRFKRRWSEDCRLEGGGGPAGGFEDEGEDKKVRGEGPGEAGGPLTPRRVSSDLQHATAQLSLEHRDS
The gist of the method:
as §1

In the next assay the target is T10, ETV3L (Homo sapiens, UniProt Q6ZN32 1-361).
T10 sequence: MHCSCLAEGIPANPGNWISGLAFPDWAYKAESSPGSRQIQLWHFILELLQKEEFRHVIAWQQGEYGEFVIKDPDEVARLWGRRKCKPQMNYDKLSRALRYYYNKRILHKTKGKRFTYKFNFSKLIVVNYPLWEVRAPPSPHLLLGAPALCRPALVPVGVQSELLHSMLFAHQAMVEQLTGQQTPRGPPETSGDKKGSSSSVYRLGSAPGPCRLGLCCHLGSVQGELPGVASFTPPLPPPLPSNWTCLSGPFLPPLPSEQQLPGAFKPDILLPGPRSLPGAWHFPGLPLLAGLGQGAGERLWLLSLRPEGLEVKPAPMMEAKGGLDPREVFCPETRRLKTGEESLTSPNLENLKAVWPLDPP
The gist of the method: as §1

The next assay deals with T11, ETS2 (Homo sapiens, UniProt P15036 1-469).
T11 sequence: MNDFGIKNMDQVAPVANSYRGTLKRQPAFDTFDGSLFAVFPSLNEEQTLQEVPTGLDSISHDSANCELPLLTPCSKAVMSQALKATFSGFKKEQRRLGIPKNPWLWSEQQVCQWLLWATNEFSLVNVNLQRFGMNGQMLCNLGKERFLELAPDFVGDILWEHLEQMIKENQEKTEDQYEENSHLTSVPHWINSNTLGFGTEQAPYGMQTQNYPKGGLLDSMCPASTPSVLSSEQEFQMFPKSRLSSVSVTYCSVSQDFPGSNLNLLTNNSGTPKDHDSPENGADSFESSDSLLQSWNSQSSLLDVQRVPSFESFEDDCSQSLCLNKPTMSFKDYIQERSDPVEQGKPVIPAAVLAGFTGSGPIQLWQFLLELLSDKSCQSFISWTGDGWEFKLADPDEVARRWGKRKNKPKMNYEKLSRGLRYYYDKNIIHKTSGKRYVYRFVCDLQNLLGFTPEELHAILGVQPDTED
The method, boiled down: as §1

The target in another assay is T12, ELF5 (Homo sapiens, UniProt Q9UKW6-2 1-255).
T12 sequence: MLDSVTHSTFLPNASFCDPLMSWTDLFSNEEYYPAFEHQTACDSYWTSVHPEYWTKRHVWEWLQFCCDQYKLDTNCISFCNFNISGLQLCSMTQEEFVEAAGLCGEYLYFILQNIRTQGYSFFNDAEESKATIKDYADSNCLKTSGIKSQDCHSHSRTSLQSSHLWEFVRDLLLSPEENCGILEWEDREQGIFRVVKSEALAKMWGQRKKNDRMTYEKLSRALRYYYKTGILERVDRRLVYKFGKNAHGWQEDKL
The gist of the method:
as §1

For the next assay, the target named is T13, ETV3 (Homo sapiens, UniProt P41162-2 1-143).
T13 sequence: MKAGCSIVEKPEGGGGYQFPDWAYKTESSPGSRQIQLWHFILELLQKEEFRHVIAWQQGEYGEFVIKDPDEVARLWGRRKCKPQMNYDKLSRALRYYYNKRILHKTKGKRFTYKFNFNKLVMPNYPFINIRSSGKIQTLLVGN
The gist of the method:
as §1

The target in the next assay is ETV6 (Homo sapiens, UniProt P41212 1-452). The method, boiled down: as §1
Sequence of ETV6 (P41212 whole entry): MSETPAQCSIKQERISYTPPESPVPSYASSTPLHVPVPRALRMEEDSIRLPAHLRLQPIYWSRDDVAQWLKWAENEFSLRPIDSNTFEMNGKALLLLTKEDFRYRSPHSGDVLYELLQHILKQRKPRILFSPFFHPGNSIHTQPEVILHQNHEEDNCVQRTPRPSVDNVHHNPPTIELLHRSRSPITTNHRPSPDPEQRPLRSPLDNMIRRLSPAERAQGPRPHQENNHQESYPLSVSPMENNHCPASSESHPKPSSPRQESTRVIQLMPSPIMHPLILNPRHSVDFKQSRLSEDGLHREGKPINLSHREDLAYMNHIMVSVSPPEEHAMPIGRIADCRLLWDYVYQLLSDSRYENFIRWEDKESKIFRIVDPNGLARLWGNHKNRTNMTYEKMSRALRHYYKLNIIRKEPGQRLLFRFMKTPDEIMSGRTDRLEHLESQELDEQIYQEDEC

Sequence of SPIB (Q01892 whole entry): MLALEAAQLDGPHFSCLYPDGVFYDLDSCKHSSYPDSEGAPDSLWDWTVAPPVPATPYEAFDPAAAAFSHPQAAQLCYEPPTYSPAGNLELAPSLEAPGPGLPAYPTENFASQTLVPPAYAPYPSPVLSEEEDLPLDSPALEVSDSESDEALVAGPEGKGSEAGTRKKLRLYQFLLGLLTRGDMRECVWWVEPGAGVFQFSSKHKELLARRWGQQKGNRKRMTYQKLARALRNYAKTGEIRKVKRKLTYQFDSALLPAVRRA
Sequence of ELF1 (P32519 whole entry): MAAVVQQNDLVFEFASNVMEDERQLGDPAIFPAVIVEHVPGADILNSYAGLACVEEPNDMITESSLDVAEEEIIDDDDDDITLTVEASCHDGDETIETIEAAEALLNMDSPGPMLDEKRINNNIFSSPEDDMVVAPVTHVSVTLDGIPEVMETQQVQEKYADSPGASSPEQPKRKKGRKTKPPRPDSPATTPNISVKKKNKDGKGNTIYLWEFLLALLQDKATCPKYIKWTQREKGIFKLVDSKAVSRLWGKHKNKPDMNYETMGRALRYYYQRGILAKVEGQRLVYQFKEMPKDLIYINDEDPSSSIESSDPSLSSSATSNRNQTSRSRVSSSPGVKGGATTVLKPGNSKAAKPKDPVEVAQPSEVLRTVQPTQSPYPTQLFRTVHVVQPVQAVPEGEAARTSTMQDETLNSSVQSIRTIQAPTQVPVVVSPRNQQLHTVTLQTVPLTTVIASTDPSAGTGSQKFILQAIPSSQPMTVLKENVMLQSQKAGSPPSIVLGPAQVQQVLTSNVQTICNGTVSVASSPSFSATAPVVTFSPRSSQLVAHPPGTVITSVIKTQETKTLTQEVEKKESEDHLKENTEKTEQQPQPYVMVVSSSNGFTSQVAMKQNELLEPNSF
Sequence of ETV1 (P50549 whole entry): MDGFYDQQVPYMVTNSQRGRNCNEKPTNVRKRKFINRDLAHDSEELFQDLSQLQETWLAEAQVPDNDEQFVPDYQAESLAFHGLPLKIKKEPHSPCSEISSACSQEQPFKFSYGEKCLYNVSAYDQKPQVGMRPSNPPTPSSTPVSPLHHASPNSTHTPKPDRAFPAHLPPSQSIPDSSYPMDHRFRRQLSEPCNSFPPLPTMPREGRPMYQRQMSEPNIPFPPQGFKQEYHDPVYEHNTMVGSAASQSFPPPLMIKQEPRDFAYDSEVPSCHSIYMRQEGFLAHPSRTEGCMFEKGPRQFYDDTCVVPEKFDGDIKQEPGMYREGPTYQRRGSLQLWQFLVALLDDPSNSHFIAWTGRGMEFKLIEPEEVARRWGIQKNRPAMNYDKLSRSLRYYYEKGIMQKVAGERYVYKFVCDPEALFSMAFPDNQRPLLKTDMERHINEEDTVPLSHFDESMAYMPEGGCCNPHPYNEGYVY

In the case of GGAAGA, the binding signal with FLI1 was 1.06 fold enrichment (6-mer frequency, TF over GST control); with ELK1, 1.16 fold enrichment (6-mer frequency, TF over GST control); with GABPA it was 1.11 fold enrichment (6-mer frequency, TF over GST control); in the assay with ERG it was 1.2 fold enrichment (6-mer frequency, TF over GST control); with ELF1, 1.02 fold enrichment (6-mer frequency, TF over GST control); with EHF, 1.3 fold enrichment (6-mer frequency, TF over GST control). Moreover, the binding signal with SPI1 was 1.17 fold enrichment (6-mer frequency, TF over GST control); in the assay with SPIB it was 1.19 fold enrichment (6-mer frequency, TF over GST control); in the assay with ELK3 it was 1.19 fold enrichment (6-mer frequency, TF over GST control); in the assay with FEV, 1.05 fold enrichment (6-mer frequency, TF over GST control); in the assay with ETV5, 1.22 fold enrichment (6-mer frequency, TF over GST control); with SPIC, 1.08 fold enrichment (6-mer frequency, TF over GST control). The binding signal in the assay with ELF4 is 1.06 fold enrichment (6-mer frequency, TF over GST control); with ETV1, 1.2 fold enrichment (6-mer frequency, TF over GST control); in the assay with ERF, 1.03 fold enrichment (6-mer frequency, TF over GST control); with ETV3L it was 1.14 fold enrichment (6-mer frequency, TF over GST control); with ETS2 it was 1.18 fold enrichment (6-mer frequency, TF over GST control); with ELF5, 1.58 fold enrichment (6-mer frequency, TF over GST control). The binding signal in the assay with ETV3 is 1.24 fold enrichment (6-mer frequency, TF over GST control); with ETV6, 1.26 fold enrichment (6-mer frequency, TF over GST control).

These data come from PMC7862700, “An all-to-all approach to the identification of sequence-specific readers for epigenetic DNA modifications on cytosine”.
